Measurements from PubChem BioAssay.
Unmarked numbers belong to inactive results. The rule behind the calls is not given here.

Molecular target: Pantothenate synthetase (Mycobacterium tuberculosis (strain ATCC 25618 / H37Rv)) (UniProt P9WIL5)
Experiment: Coupled enzyme confirmation of inhibitors against recombinant Mtb PanC (AID 375);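 note: 0% = full reaction with vehicle and 100% = no enzyme background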
Conditions: coupled enzyme assay; at 10 µM, stronger effect = higher value

Pantothenate synthetase (Mycobacterium tuberculosis (strain ATCC 25618 / H37Rv)), sequence (P9WIL5 whole entry, looked up): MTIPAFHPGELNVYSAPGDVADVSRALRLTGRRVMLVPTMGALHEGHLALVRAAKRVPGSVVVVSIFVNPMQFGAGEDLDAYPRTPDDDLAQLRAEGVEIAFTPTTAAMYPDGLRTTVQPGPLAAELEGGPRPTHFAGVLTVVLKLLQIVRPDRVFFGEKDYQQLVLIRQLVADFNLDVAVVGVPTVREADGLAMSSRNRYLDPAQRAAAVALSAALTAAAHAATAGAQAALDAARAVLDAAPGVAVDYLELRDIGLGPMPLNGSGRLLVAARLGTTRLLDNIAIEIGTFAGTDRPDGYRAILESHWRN

Structure (SMILES) | inhibition [%]
COc1ccc(NC(=O)CC2Sc3ncnn3C2=O)cc1 (configuration not stated) | 0
CCOc1cccc(-c2nnc3sc(COc4ccc(OC)cc4)nn23)c1 | 4
O=S(=O)(Nc1cccnc1)c1ccc2c(c1)OCCO2 | 1
CCCc1[nH]nc2c1C(c1cn[nH]c1-c1ccc(F)cc1)C(C#N)=C(N)O2 (configuration not stated) | 10
COc1ccccc1NC(=O)N1CCN(c2cccc(C(F)(F)F)c2)CC1 | 4
O=C1c2oc3ccccc3c(=O)c2C(c2ccccn2)N1Cc1ccccc1 (configuration not stated) | 13
Cc1ccc(CS(=O)(=O)CCC(=O)NCC2CCCO2)cc1 (configuration not stated) | 0
Nc1nc(SCc2nc3scc(-c4cccs4)c3c(=O)[nH]2)n[nH]1 | 6
Clc1ccc2nc(N3CCCCC3)[nH]c2c1 | 3
Cc1nnc(N(C)C(=O)c2cccnc2)s1 | 0
Cc1ccc(NC(=O)c2cc(S(=O)(=O)N3CCC4(CC3)OCCO4)ccc2F)cc1 | 0
O=C(NCCC1=CCCCC1)C1CC(=O)N(C2CCCCCC2)C1 (configuration not stated) | 2
Cc1cc(C)nc(NS(=O)(=O)c2ccc(NC(=O)Cn3c(=O)oc4ccccc43)cc2)n1 | 1
FC(F)(F)c1cc(-c2ccco2)nc(N2CCOCC2)n1 | 2
CN(CC(=O)Nc1ccc(F)c(Cl)c1)S(=O)(=O)c1cccc2nsnc12 | 0
CCOc1cccc(C(=O)N(Cc2ccc(F)cc2)C2CCS(=O)(=O)C2)c1 (configuration not stated) | 3
O=C(c1ccc2c(c1)OCCO2)N1CCCCC1 | 1
